ELG1 DNA repair: qHTS screen for small molecules that inhibit ELG1-dependent DNA repair in human embryonic kidney (HEK293T) cells expressing luciferase-tagged ELG1. HEK293T ELG1-luciferase reporter, luminescence, 16 h; DNA damage induced by 5-fluorouridine. Potency, µM (series often up to 46.1 µM), usual class: inhibitors. 2.3% of 330,000 active. AID 504467, 2011; further: nearly all actives have a fitted effect of over 55% in size
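Cells (2,000 per well) received 5-fluorouridine plus test compound or DMSO and were incubated 16 hr at 37 °C, 5% CO2. Luciferase activity was read by luminescence 30 min after ONE-Glo addition; signal suppression marked inhibition of damage-induced ELG1 function.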
Giardia killer: Small Molecules that selectively kill Giardia lamblia: qHTS | Giardia lamblia trophozoite viability | activity change, % at 7.66 µM, hits read low | 0.15% of 340,000 active; in the data active means activity change below about -80%; inconclusive means between about -30% and that limit;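 further: parasites exposed to compound for two days anaerobically before the ATP read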
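Trophozoite viability was measured as ATP-dependent luminescence, read 15-30 min after reagent addition. Before that, parasites at 100 cells/well were exposed to compounds for 48 h, anaerobically, at 37 deg C.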
p53 reactivator: qHTS assay for re-activators of p53 using a Luc reporter | H1299 p53-A138V BP100-luciferase reporter, luminescence, 24 h | Potency, µM (top dose mostly 92.2 µM), actives largely listed as activators | 0.063% of 320,000 active; further: nearly all actives have a fitted effect of over 45% in size
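p53-null H1299 cells stably carrying temperature-sensitive p53-A138V and a BP100-luciferase reporter were pinned with compounds (4-point, 1:5 series) and held 24 hrs at 37 deg C. Luminescence was read 10 min after detection reagent.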
BRCA1 expr up: qHTS Assay to Identify Small Molecule Activators of BRCA1 Expression | 1.1% of 380,000 active | AID 624202, 2012 | Potency, µM (top dose mostly 46.1 µM), most hits filed as activators | MCF7-BRCA1-FFLuc reporter, luminescence, 48 h; response scale: scaled: vehicle 0%, 10 µM genistein 100%; further: nearly all actives have a fitted effect of over 80% in size
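MCF7-BRCA1-FFLuc cells, 2000/well in phenol-red-free MEM, attached 2 h then treated 48 h at 37 C. Luciferase luminescence read 15 min after reagent; normalized to genistein maximum activation (10microM) and DMSO, concentration-response fitted.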
RORgamma inh: qHTS for inhibitors of ROR gamma transcriptional activity. Nuclear receptor ROR-gamma (Mus musculus), P51450. Drosophila S2 Gal4-RORgamma UAS-luciferase reporter, 20 h. Potency, µM (highest dose often 53.6 µM), hits mostly inhibitors. 5.4% of 310,000 active; further: nearly all actives have a fitted effect of over 60% in size
Target sequence (P51450 whole entry, looked up, the tested form may be a part): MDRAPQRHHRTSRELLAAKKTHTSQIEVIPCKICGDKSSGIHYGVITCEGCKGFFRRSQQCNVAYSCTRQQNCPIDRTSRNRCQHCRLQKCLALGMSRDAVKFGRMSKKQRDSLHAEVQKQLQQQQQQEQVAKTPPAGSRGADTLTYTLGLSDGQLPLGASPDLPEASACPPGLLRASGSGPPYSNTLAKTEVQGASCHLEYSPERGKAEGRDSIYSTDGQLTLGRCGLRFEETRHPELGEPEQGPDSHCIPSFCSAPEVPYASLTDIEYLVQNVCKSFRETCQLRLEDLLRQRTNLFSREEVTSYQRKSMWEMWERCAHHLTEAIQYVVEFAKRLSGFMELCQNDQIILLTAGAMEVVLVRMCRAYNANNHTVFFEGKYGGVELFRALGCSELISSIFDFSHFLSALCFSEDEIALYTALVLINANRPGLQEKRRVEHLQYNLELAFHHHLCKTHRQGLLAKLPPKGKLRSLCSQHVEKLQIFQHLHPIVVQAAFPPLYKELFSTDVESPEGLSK
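Drosophila Schneider cells stably carrying a metallothionein-driven Gal4 DBD–ROR gamma fusion and a UAS-Photinus luciferase reporter were exposed to compound for 1 hr, then induced with copper sulfate (700 uM final) for 20 hr at ambient temperature before luminescence reading.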
VP16 counter: VP16 counterscreen qHTS for inhibitors of ROR gamma transcriptional activity | Drosophila S2 Gal4-VP16 UAS-luciferase, luminescence, 20 h | Potency, µM (top dose mostly 53.6 µM), actives largely listed as inhibitors | 3.5% of 310,000 active;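 further: Gal4-VP16 expression switched on by copper sulfate through the metallothionein promoter; nearly all actives have a fitted effect of over 50% in size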
Large screens that a line does not name were inactive. The list is not random: actives were taken first. Their share in the collection is about 7.6%. Unless noted, the call rests on the fitted dose curve; in most records, active means well fitted curve in the direction sought with a large enough effect; inconclusive means small, poorly fitted or top-dose-only effect, or another doubt; inactive means no such curve, though single readings can be large; an effect the other way counts as inactive or inconclusive.

Cc1nc(C)c(C(=O)N/N=C/c2cn(C)c3ccccc23)s1	ELG1 DNA repair inconclusive, RORgamma inh 11µM, VP16 counter inconclusive
CCN(C(=S)NCc1ccccc1)c1ccccc1	ELG1 DNA repair inconclusive, RORgamma inh 14µM
CCOc1ccc2c(c1)sc(=NC(=O)C1CC1)n2C	BRCA1 expr up 2.8µM (no result: ELG1 DNA repair, p53 reactivator)
Oc1ccc(C[C@@H]2CNC(=S)N2CCCCC2CCCCC2)cc1	RORgamma inh 8.9µM, VP16 counter inconclusive
COc1ccc(CCNC(=O)C(=O)NCC2OCCN2S(=O)(=O)c2ccc(OC)c(OC)c2)cc1 (configuration not stated)	ELG1 DNA repair inconclusive
Cc1cc(/C=C2/C(=O)NN(c3ccccc3)C2=O)c(C)n1-c1ccc(O)cc1	ELG1 DNA repair inconclusive, Giardia killer inconclusive, RORgamma inh 14µM, VP16 counter 4µM
CC(C)(C)NNC(=S)Nc1ccc(S(=O)(=O)N2CCOCC2)cc1	ELG1 DNA repair inconclusive, p53 reactivator inconclusive, RORgamma inh 5.62µM, VP16 counter inconclusive
COc1ccc(S(=O)(=O)N2CCCCC2)cc1NCC(=O)Nc1ccc(C)cc1	VP16 counter 3.5µM
CC1=C(C)N(C)[C@H](c2ccccc2Br)[C@H](O)C1=O	none (no result: ELG1 DNA repair, p53 reactivator, RORgamma inh, VP16 counter)
O=C(Nc1nnc(C2CC2)s1)c1cccc(S(=O)(=O)N2CCc3ccccc32)c1	ELG1 DNA repair inconclusive
Cc1cc(NC(=S)NC(=O)c2ccccc2)ccc1-c1cc2ccccc2oc1=O	ELG1 DNA repair inconclusive, RORgamma inh 0.398µM
Oc1ccccc1C=NNc1nc2ccccc2s1	none (no result: ELG1 DNA repair, p53 reactivator, RORgamma inh, VP16 counter)
COc1ccc(N2C(=O)CC(N3CCN(S(=O)(=O)c4c(F)cccc4F)CC3)C2=O)cc1OC (configuration not stated)	none
Cn1nc(-c2ccc(Cl)cc2)c2cc(C(=O)N3CCN(C(=O)c4ccco4)CC3)sc21	ELG1 DNA repair 8.2µM, VP16 counter inconclusive
CCC(C)c1ccc(NC(=S)Nc2ccc(OC)c(OC)c2)cc1 (configuration not stated)	RORgamma inh inconclusive
CCOc1cccc(=O)c2c(C)n(Cc3ccco3)c(C)c12	ELG1 DNA repair inconclusive, VP16 counter 3.5µM
Clc1ccc(-c2noc(CN(Cc3ccccn3)CC3CCCO3)n2)cc1 (configuration not stated)	RORgamma inh 4µM
FC(F)Oc1ccc(/C=N/c2c(-c3ccc(OC(F)F)cc3)nc3n2CCS3)cc1	RORgamma inh inconclusive, VP16 counter inconclusive
CCc1ccc(OCC(=O)Nc2ccc3c(c2)OCCO3)cc1	ELG1 DNA repair inconclusive
COc1cc2c(cc1OC)CN(C(=O)CCc1c[nH]c3ccccc13)[C@H](C(=O)O)C2	none
CC(=O)c1c(C)oc2ccc(NS(=O)(=O)c3ccc(F)cc3C)cc12	ELG1 DNA repair 6.5µM, RORgamma inh inconclusive, VP16 counter 13µM
O=C(CCSc1ccc(Cl)cc1)N1CCOCC1	ELG1 DNA repair inconclusive, p53 reactivator inconclusive, BRCA1 expr up 7.9µM
CC1(C)CC2CC(C)(CN2C(=O)COC(=O)c2ccc(O)cc2O)C1 (configuration not stated)	none (no result: RORgamma inh, VP16 counter)
Cc1nc(Cl)c(N=Cc2cccc([N+](=O)[O-])c2)c(Cl)n1	ELG1 DNA repair inconclusive
Cc1ccc2nc(NC(=O)C3CCCN(S(=O)(=O)c4cccc5nonc45)C3)sc2c1 (configuration not stated)	ELG1 DNA repair 7.3µM, RORgamma inh inconclusive (no result: Giardia killer, BRCA1 expr up)
Cc1ccc(-n2cc(-c3ccccc3)c3c(N4CCOCC4)ncnc32)cc1	ELG1 DNA repair inconclusive
FC(F)(F)c1ccc(C2NCCc3sccc32)cc1 (configuration not stated)	none
CCOC(=O)N1CCN(c2nc3c(c(=O)[nH]c(=O)n3C)n2Cc2ccccc2Cl)CC1	none (no result: Giardia killer, BRCA1 expr up)
CS(=O)(=O)c1ccccc1-c1nnc(NC(=O)CCS(=O)(=O)c2ccc(Cl)cc2)o1	ELG1 DNA repair inconclusive (no result: RORgamma inh, VP16 counter)
CCOC(=O)c1sc(N(Cc2ccccc2)C(=O)CSc2nnc(C3CC3)n2N)nc1C	ELG1 DNA repair inconclusive, BRCA1 expr up 8.9µM
O=C(CSCC(=O)Nc1ccccc1)N/N=C/c1c(O)ccc2ccccc12	ELG1 DNA repair inconclusive, RORgamma inh 1µM, VP16 counter 3.5µM
CN(C)C(=O)c1cccn(Cc2ccc(C(F)(F)F)cc2)c1=O	none
CCOc1ccc(NC(=O)CN(C)C(=O)c2ccccc2OCc2cccc(C)c2)cc1OCC	ELG1 DNA repair 10µM (no result: RORgamma inh, VP16 counter)
COc1cc2c(cc1O)C(Cc1ccc(O)cc1)N(C)CC2 (configuration not stated)	none (no result: ELG1 DNA repair, Giardia killer, p53 reactivator, BRCA1 expr up)
Cn1c(=O)c2c(nc(CN3CCN(c4ccc(F)cc4)CC3)n2Cc2ccccc2F)n(C)c1=O	ELG1 DNA repair 6.5µM
COc1cc(CNc2ncnc3c2ncn3[C@H]2CN(CCN3CCOCC3)C[C@@H](CO)O2)cc(OC)c1OC	none (no result: ELG1 DNA repair, Giardia killer, p53 reactivator, RORgamma inh, VP16 counter)
O=C(O)c1ccc(NC2=C/C(=N/S(=O)(=O)c3ccccc3)c3ccccc3C2=O)cc1	ELG1 DNA repair 4.6µM, RORgamma inh 11µM, VP16 counter 7.9µM
CC1Cc2ccccc2N1C(=O)CSc1nnc(Cc2ccccc2)n1CCc1ccccc1 (configuration not stated)	ELG1 DNA repair 18µM
CN(CC(=O)Nc1ccc(F)cc1)C(=O)Cc1ccsc1	none (no result: RORgamma inh, VP16 counter)
CCCCN1c2ccccc2N(CCCO)c2cc(C)nnc21	RORgamma inh inconclusive
CCn1c(C)cc(C=C2C(=O)c3ccccc3C2=O)c1C	ELG1 DNA repair inconclusive, RORgamma inh 11.2µM
CSc1nc(-c2ccccc2)nc(N2CCOCC2)c1C(C)=O	ELG1 DNA repair inconclusive, Giardia killer inconclusive
O=C(Nc1nnc(C2CC2)o1)c1ccc(S(=O)(=O)N2CCc3ccccc3C2)cc1	ELG1 DNA repair inconclusive, RORgamma inh 0.708µM, VP16 counter 1.78µM
Cc1sc2ncnc(N3CCN(S(=O)(=O)c4ccc(F)cc4)CC3)c2c1C	ELG1 DNA repair inconclusive, VP16 counter 22µM
O=C(Nc1ccc(F)cc1)c1cn(-c2ccccc2)nc1-c1ccncc1	ELG1 DNA repair 20.6µM
COc1ccc(-c2nnc(Nc3nc4c(OC)cccc4s3)o2)c(OC)c1	p53 reactivator inconclusive, RORgamma inh 1.58µM, VP16 counter inconclusive
Cc1cc(C=C2C(=O)CCCC2=O)c(C)n1-c1ccccc1	RORgamma inh 8.9µM
Cc1cc(C(F)F)n2nc(C(=O)Nc3ccc(C(C)C)cc3)nc2n1	none (no result: ELG1 DNA repair, Giardia killer, p53 reactivator, RORgamma inh, VP16 counter)
CCCCn1c(N)c(Sc2ccccc2)c(=O)[nH]c1=O	none

Source: PubChem BioAssay (National Center for Advancing Translational Sciences (NCATS))
